Reference: the supplement of paper PMC10849652
About 7,900 targets were measured; listed, in parts, are those with a hit and a random draw of the rest. About 0.6% of all pairs of compound and target were hits. Values without a mark were called inactive.

Legend:
Test in all cases: log2 fold change, soluble protein after heating vs DMSO (PISA); higher = thermal stabilisation; K562 cells, 10 uM, 30 min; active = over 0.2 and 3.5 SD of the protein, either way, in both replicates (recomputed)
YAE1 = YAE1 (UniProt Q9NRH1)
Summary of the method: (§1)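 Soluble protein was quantified by TMTpro 16plex LC-MS/MS after channel sums were equalised. It was obtained as the supernatant after 21,000xg for 90 min from pooled aliquots of K562 cells (2×10^6 cells/mL, 10 μM compound, 30 min) heated for 3 min across 48°C-58°C and extracted in PBS with 0.5% NP-40 at 4°C. Thermal stability values are relative to control samples and come from duplicates. They are given as log2 fold changes.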

YBX1 = YBX1 (UniProt P67809)
Chain of YBX1 (P67809 whole entry, looked up): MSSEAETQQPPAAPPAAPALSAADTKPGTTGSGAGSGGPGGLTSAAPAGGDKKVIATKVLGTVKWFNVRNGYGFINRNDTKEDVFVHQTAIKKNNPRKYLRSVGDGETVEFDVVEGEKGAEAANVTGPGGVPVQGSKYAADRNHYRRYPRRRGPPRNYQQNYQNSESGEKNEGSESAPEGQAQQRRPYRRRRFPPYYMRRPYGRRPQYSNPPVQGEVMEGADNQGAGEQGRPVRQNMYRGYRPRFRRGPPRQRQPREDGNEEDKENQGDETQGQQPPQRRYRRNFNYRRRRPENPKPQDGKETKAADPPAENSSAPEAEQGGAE
Summary of the method: as §1

YES1 = YES1 (UniProt P07947)
Summary of the method: as §1

YIPF4 = YIPF4 (UniProt Q9BSR8)
Chain of YIPF4 (Q9BSR8 whole entry, looked up): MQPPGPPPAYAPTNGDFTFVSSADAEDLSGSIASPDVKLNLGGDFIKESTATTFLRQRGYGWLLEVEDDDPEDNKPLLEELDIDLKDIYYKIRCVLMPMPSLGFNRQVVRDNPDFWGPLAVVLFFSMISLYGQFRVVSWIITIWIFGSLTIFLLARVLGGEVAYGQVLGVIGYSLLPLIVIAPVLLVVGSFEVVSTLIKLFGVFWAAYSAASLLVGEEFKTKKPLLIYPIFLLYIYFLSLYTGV
Summary of the method: as §1

YIPF5 isoform 3 = YIPF5 isoform 3 (UniProt Q969M3)
Chain of YIPF5 isoform 3 (Q969M3 whole entry, looked up, canonical isoform): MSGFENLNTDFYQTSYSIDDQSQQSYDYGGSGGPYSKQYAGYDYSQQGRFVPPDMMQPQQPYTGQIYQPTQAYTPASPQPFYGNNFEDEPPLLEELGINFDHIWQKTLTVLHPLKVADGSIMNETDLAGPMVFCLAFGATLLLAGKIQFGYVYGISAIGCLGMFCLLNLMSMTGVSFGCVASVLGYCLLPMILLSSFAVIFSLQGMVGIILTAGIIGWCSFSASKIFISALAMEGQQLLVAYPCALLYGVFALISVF
Summary of the method: as §1

YIPF6 = YIPF6 (UniProt Q96EC8)
Chain of YIPF6 (Q96EC8 whole entry, looked up): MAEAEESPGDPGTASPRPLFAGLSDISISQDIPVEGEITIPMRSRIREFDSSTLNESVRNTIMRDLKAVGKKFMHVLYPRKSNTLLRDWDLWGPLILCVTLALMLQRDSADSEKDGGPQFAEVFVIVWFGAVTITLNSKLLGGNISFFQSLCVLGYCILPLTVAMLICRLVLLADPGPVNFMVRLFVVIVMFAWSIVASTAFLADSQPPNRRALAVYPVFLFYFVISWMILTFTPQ
Summary of the method: as §1

YLPM1 = YLPM1 (UniProt P49750)
Summary of the method: as §1

YOD1 = YOD1 (UniProt Q5VVQ6)
Chain of YOD1 (Q5VVQ6 whole entry, looked up): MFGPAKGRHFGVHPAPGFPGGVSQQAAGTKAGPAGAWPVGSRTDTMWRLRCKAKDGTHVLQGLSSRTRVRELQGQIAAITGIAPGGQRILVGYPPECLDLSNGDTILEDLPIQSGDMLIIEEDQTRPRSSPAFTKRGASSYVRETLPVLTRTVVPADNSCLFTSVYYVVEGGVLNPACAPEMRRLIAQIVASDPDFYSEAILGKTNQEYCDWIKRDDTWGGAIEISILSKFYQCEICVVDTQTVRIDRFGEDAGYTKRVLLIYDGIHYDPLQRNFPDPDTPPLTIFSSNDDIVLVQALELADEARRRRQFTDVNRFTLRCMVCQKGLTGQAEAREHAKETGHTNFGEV
Summary of the method: as §1

YWHAB = YWHAB (UniProt P31946)
Summary of the method: as §1

YWHAQ = YWHAQ (UniProt P27348)
Chain of YWHAQ (P27348 whole entry, looked up): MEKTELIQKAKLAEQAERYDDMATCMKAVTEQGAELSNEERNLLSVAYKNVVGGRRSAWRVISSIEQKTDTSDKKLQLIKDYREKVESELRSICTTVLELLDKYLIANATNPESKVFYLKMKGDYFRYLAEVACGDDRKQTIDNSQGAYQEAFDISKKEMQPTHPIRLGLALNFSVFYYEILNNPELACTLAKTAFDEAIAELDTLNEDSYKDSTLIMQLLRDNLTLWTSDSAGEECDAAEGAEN
Summary of the method: as §1

YWHAZ [1] = biological target: YWHAZ (UniProt E7ESK7)
Summary of the method: as §1

YWHAZ [2] = biological target: YWHAZ (UniProt P63104)
Chain of YWHAZ (UniProt P63104) (P63104 whole entry, looked up): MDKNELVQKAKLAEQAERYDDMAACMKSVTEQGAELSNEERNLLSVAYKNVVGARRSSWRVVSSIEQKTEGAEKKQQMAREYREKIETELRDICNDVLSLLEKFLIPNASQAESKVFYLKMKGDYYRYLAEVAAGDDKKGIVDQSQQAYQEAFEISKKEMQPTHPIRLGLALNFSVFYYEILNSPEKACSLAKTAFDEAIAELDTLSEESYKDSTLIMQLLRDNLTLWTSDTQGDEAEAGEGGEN
Summary of the method: as §1

YY1 = YY1 (UniProt P25490)
Chain of YY1 (P25490 whole entry, looked up): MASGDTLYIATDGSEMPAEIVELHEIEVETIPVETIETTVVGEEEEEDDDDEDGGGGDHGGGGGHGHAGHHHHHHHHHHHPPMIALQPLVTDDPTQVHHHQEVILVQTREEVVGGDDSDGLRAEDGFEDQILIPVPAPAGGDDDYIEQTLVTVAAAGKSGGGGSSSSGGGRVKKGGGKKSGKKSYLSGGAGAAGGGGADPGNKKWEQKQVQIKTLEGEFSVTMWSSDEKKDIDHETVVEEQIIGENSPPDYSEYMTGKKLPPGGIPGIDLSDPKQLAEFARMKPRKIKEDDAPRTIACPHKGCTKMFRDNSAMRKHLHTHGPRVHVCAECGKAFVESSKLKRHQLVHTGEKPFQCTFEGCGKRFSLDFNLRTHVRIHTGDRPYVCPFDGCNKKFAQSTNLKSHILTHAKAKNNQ
Summary of the method: as §1

ZADH2 = ZADH2 (UniProt Q8N4Q0)
Chain of ZADH2 (Q8N4Q0 whole entry, looked up): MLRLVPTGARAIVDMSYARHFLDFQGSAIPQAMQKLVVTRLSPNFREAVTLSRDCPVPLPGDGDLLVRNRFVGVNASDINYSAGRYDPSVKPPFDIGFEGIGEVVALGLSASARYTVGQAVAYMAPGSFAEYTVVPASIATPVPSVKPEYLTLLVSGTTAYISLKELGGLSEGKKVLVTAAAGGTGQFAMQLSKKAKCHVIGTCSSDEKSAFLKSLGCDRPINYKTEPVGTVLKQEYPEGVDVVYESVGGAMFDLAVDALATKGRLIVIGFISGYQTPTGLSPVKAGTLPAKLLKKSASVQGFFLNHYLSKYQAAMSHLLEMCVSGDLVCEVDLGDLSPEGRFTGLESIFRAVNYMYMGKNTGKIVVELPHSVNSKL
Summary of the method: as §1

ZBTB17 isoform 2 = ZBTB17 isoform 2 (UniProt Q13105)
Summary of the method: as §1

ZBTB21 = ZBTB21 (UniProt Q9ULJ3)
Chain of ZBTB21 (Q9ULJ3 whole entry, looked up): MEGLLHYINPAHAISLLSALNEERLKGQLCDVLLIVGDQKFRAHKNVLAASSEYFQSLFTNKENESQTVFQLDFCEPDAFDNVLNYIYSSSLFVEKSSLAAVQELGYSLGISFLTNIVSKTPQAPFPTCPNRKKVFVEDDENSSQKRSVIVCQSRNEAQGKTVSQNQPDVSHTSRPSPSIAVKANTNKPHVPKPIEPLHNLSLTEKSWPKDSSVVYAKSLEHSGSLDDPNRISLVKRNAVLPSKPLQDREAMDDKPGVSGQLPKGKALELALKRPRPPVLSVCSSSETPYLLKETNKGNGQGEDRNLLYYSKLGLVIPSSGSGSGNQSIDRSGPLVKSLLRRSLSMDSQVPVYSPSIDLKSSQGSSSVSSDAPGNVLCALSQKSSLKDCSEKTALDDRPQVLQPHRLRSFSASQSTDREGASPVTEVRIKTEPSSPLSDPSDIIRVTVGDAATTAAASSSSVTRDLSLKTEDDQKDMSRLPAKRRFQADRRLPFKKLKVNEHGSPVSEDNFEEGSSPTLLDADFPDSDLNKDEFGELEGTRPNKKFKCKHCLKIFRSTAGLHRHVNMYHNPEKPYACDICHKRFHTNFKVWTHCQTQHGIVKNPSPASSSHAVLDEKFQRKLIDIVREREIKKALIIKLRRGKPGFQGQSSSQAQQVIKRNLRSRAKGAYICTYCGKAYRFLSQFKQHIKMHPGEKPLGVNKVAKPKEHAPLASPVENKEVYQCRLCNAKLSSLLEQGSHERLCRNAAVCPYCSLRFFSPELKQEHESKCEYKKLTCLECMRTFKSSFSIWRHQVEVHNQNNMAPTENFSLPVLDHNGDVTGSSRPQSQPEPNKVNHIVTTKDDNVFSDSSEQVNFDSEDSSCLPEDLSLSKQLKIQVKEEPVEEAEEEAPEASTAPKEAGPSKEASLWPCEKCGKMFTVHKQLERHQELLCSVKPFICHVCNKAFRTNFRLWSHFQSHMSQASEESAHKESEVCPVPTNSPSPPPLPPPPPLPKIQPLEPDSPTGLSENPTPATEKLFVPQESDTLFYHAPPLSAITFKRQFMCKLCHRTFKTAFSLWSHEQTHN
Summary of the method: as §1

ZBTB43 = ZBTB43 (UniProt O43298)
Summary of the method: as §1

ZC3H18 = ZC3H18 (UniProt Q86VM9)
Chain of ZC3H18 (Q86VM9 whole entry, looked up): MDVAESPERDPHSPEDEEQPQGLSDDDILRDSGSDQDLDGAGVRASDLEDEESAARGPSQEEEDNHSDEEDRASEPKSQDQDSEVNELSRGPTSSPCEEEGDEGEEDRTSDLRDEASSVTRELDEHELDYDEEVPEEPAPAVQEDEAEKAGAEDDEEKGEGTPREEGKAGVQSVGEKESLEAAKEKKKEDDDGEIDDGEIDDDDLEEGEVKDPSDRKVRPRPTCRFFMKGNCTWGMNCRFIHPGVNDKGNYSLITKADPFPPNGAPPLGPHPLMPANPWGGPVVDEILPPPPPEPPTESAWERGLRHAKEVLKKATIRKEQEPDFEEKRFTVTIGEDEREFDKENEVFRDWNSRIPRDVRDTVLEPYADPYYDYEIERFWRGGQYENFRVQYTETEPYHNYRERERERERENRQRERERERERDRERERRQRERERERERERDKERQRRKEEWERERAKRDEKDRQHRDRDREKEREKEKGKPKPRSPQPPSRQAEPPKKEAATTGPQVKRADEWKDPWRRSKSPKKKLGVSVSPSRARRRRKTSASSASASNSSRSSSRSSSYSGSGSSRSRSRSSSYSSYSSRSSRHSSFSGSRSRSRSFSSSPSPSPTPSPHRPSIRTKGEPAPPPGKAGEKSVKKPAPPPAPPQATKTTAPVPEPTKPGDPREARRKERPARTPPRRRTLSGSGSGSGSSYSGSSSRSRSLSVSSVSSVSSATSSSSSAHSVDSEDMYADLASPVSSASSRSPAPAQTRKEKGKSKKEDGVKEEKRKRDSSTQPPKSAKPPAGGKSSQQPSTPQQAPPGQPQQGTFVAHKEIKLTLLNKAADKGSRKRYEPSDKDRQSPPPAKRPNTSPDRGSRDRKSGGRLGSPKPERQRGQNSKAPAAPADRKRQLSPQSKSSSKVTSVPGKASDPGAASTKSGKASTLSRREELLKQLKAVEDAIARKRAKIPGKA
Summary of the method: as §1

YPEL5 = YPEL5 (UniProt P62699)
Chain of YPEL5 (P62699 whole entry, looked up): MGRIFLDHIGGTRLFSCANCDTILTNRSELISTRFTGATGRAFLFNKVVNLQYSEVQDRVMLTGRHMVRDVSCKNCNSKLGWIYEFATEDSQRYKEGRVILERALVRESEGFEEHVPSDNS
Summary of the method: as §1

Compound	log2 fold change (YAE1)	log2 fold change (YBX1)	log2 fold change (YES1)	log2 fold change (YIPF4)	log2 fold change (YIPF5 isoform 3)	log2 fold change (YIPF6)	log2 fold change (YLPM1)	log2 fold change (YOD1)	log2 fold change (YWHAB)	log2 fold change (YWHAQ)	log2 fold change (YWHAZ [1])	log2 fold change (YWHAZ [2])	log2 fold change (YY1)	log2 fold change (ZADH2)	log2 fold change (ZBTB17 isoform 2)	log2 fold change (ZBTB21)	log2 fold change (ZBTB43)	log2 fold change (ZC3H18)	log2 fold change (YPEL5)
Cc1cc(Nc2cc(N3CCN(C)CC3)nc(Sc3ccc(NC(=O)C4CC4)cc3)n2)n[nH]1 [tozasertib]	0.033	-0.041	-0.45	0.079	-0.089	-0.066	-0.051	0.043	0.019	0.046	0.176	0.045	0.099	0.014	0.299	-0.219	0.063	0.061	–
COc1cc2ncnc(Nc3ccc(F)c(Cl)c3)c2cc1OCCCN1CCOCC1 [gefitinib]	-0.016	-0.096	-0.045	0.038	0.024	0.005	0.002	0.006	-0.001	0.007	–	0.005	-0.076	-0.029	–	-0.125	0.025	-0.033	-0.239
Cc1ccc2c(=O)c3ccccc3n(CCCN)c2c1C	0.022	-0.637 (active)	0.043	0.215	-0.006	0.145	0.023	0.063	-0.072	-0.055	0.029	-0.009	-0.433 (active)	0.038	1.05 (active)	-0.183	-1.06 (active)	-0.612 (active)	–
CC(C)c1cnn2c(NCc3ccccc3)cc(NCCCCCCN)nc12	0.057	0.038	0	-0.032	0.008	-0.044	-0.086	-0.153	0.014	-0.026	–	0.052	-0.24 (active)	-0.019	0.054	-0.027	0.138	-0.122	-0.083
CCCS(=O)(=O)Nc1ccc(F)c(C(=O)c2c[nH]c3ncc(-c4ccc(Cl)cc4)cc23)c1F [vemurafenib]	0.019	-0.12	-0.159	0.03	-0.021	-0.15	0.017	-0.001	0.021	0.284	–	0.037	0.03	0	–	-0.032	0.044	-0.025	-0.068
CS(=O)(=O)c1ccc(-c2cnc(N)c(C(=O)Nc3ccccc3)n2)cc1	0.011	-0.101	–	0.013	-0.093	0.199	-0.051	0.117	0.017	-0.013	–	-0.017	-0.061	-0.063	-0.013	0.048	0.021	-0.056	0.152
CN1CCC(CNc2ccc3ncc(-c4cccc(OC(F)(F)F)c4)n3n2)CC1	0.057	0.348	-0.326	0.101	-0.288	0.155	-0.113	-0.305 (active)	-0.042	0.585	–	0.035	-0.21	0.023	–	-0.149	0.032	-0.044	-0.094
Cc1cccc(CC(=O)N2CCc3c2ccc(-c2cn(C)c4ncnc(N)c24)c3F)n1	0.008	-0.024	0.007	-0.042	0.06	-0.006	-0.05	0.041	-0.058	0.694 (active)	–	0.029	0.003	-0.041	–	0.016	-0.025	-0.063	0.198
